This is part of a sample that, as a whole, favours compounds with a hit. Of some 83,000 tested, about 20% had one in any assay.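 Single-dose data. Exposure time 48 hours. Values below 10 considered active.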 Values without a mark were called inactive. The source made the active and inactive calls.
Tests used:
Assay in all cases: NCI-60 one-dose screen, 48 h (100 = growth as untreated, 0 = no growth, -100 = all killed)
Settings in all cases: 10 µM unless noted
[1] = test system: HT29 colon
[2] = test system: SNB-75 CNS
[3] = test system: SNB-19 CNS
[4] = test system: U251 CNS
[5] = test system: PC-3 prostate
[6] = test system: UACC-62 melanoma
[7] = test system: LOX IMVI melanoma
[8] = test system: SK-MEL-28 melanoma
[9] = test system: SK-MEL-2 melanoma
[10] = test system: EKVX NSCLC
[11] = test system: SN12C renal
[12] = test system: UO-31 renal
[13] = test system: TK-10 renal
[14] = test system: ACHN renal
[15] = test system: CAKI-1 renal
[16] = test system: A498 renal
[17] = test system: CCRF-CEM leukemia
[18] = test system: MOLT-4 leukemia
[19] = test system: SR leukemia

SMILES | growth [1] | growth [2] [%] | growth [3] [%] | growth [4] | growth [5] | growth [6] | growth [7] | growth [8] [%] | growth [9] [%] | growth [10] [%] | growth [11] | growth [12] | growth [13] | growth [14] | growth [15] | growth [16] [%] | growth [17] | growth [18] | growth [19]
CCn1c2c(c3ccccc31)SC1c3cccn3CCN1C2=S (stereo not given) | 90.2% | 79.6 | 95.8 | 93.8% | 89.1% | 81% | 96.8% | 110 | 89.9 | 107 | 98.3% | 84.9% | 89% | 99.1% | 88.3% | 115 | 81.2% | 88.8% | 109%
CCCCCCCC/C=C\CCCCCCCCOc1ccccc1CC(=O)NCC[N+]1(C)CCCC1 | 18% | 79 | 60.4 | 47.6% | 17.5% | 67.1% | 72% | 96.7 | 106 | 93 | 49.5% | 99.2% | 70.5% | 107% | 97.4% | 93.2 | 39.3% |  | 28%
Cc1ccsc1/C=C/C1=NCCCN1C | 99.3% | 102 | 104 | 100% | 90.5% | 106% | 95.6% | 103 | 92.6 | 99.5 | 95.3% | 80% | 104% | 101% | 97.1% | 113 | 81% | 95% | 
CCCCc1nc(Cl)c(CO)n1Cc1ccc(-c2ccccc2-c2nn[nH]n2)cc1 | 108% | 101 | 110 | 97.9% | 93.2% | 102% | 100% | 114 | 125 | 88.1 | 99.3% | 82.2% | 108% | 107% | 90.5% | 119 | 113% | 100% | 
OCCOc1c(Cl)cc(Cl)cc1Cl | 110% | 62.2 | 94.2 | 103% | 101% | 94.6% | 100% | 96.8 | 126 | 106 | 89.8% | 87.8% | 113% | 99.3% | 93.8% | 70.7 | 113% | 111% | 
COc1cc(/C=C2\COc3ccc(O)c(O)c3C2=O)cc(OC)c1 | 3.57% (active) | 26.5 | 11.2 | -19.3% (active) | -3.29% (active) | -86.3% (active) | -66.2% (active) | 14.1 | 86.5 | 56.4 | -89.7% (active) | -95.6% (active) | 16.3% | -85.7% (active) | 4.89% (active) | 112 | 3.2% (active) | -24.3% (active) | -13.6% (active)
CCCCCCCCSc1ncnc2c1ncn2CO | 91% | 75.1 | 94.7 | 74.7% | 75.6% | 92.8% | 80.1% | 101 | 95.8 | 55.5 | 76.4% | 86.6% | 89.9% | 81% | 72.6% | 106 |  | 85.8% | 115%
COc1ccc(/C=C2\COc3ccc(O)c(O)c3C2=O)cc1OC | 8.1% (active) | 42.1 | 22.4 | 5.85% (active) | 11.7% | -29.4% (active) | -68% (active) | 57.2 | 76 | 42.2 | -67.7% (active) | -87.9% (active) | 5.44% (active) | -56.3% (active) | 11.1% | 105 | -13.9% (active) | -21.5% (active) | -1.26% (active)
CC12CCCCC1C(C(N)=O)C(=O)O2 (stereo not given) | 112% | 96.1 | 100 | 104% | 101% | 98.8% | 96.4% | 105 | 104 |  | 97.9% | 93.9% | 100% | 112% | 104% | 124 | 102% | 98.1% | 94.6%

— PubChem BioAssay (NCI)
